High-throughput results: PubChem, National Center for Advancing Translational Sciences (NCATS)
Six1-Eya2 inh: inhibitors of human Six1/Eya2 interaction. Q15475+O00167. AlphaScreen GST-Six1/His-Eya2 binding, biochemical; stronger effect = lower value. activity change, % (test concentration not listed). 0.56% of 360,000 active; in the data active = activity change below about -65%; inconclusive = mostly about -30% to -63%
Target sequence (O00167 whole entry, looked up): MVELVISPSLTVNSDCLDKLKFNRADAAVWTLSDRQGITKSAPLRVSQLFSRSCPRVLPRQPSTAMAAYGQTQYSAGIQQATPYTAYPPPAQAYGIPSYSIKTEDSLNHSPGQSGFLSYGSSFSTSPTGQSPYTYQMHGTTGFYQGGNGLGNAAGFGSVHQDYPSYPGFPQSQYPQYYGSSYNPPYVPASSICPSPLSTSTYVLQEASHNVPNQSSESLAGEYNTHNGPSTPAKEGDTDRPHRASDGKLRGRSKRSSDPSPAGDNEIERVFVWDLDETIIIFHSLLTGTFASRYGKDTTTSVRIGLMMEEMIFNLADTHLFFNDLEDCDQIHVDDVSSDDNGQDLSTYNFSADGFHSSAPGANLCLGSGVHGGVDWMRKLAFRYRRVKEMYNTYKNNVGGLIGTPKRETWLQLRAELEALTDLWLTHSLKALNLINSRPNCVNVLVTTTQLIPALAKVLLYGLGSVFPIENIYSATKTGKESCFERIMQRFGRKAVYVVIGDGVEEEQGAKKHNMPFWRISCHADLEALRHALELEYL
Target sequence (Q15475 whole entry, looked up): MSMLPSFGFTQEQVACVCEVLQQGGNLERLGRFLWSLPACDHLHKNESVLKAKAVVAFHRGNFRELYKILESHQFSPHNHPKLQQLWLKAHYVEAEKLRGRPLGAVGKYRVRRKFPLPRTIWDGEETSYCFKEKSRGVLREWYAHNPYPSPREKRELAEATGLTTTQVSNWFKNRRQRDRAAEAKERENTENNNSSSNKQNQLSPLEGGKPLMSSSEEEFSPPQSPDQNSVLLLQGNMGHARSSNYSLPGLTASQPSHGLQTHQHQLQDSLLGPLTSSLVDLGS
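AlphaScreen luminescence read after one hour at 37 °C in darkness. Pin-transferred compounds met GST-Six1 and His-Eya2 protein (5X stock 250 nM/500 nM) plus glutathione donor and Ni-chelate acceptor beads (5X, 50 ug/mL).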
CtBP-E1A inh: CtBP/E1A binding inhibition. AlphaScreen GST-E1A/His-CtBP binding, 1536-well; stronger effect = lower value. activity change, % (concentration not given with the values). 0.49% of 340,000 active; in the data active = activity change below about -65%; inconclusive = mostly about -30% to -63%
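In 5 uL wells, 23 nL compound meets equimolar GST-E1A and His-CtBP (5X stock 125 nM each) for 2 h, 37 °C. Beads (5X, 50 ug/mL) then 1 h, 37 °C, dark.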
TDP1 cell noCPT: qHTS for Inhibitors of human tyrosyl-DNA phosphodiesterase 1 (TDP1): qHTS in cells in absence of CPT; 15% of 420,000 active; Potency, µM (series often up to 46.2 µM), without a hit: top-dose activity change, negative = growth inhibition, usual class: inhibitors; DT40 Tdp1-/- hTDP1 cells, no CPT, ATP luminescence, 48 h; note: potency is the fitted concentration of half-maximal effect; nearly all actives have a fitted effect of over 55% in size
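DT40 Tdp1-/-;hTDP1 cells, no CPT (DMSO vehicle only), 400 cells/well; compounds pin-transferred; ≥48 hr, 37 °C; CellTiter-Glo 30 min RT dark, luminescence read.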
IL1B secr inh: inhibitors of inflammasome signaling (IL-1 beta secretion). 4.7% of 360,000 active. AID 743279. activity change, % at 57.5 µM. THP-1 LPS/ATP IL-1B secretion, AlphaLISA, 16 h; stronger effect = lower value; in the data active = activity change below about -50%; inconclusive = mostly about -30% to -49%
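Secreted IL-1B measured by AlphaLISA bead assay after 16 h compound exposure of THP-1 cells; compounds (final up to 57.5 uM) added 1 h before LPS (250 ng/mL) and ATP (1.25 mM) stimulation; lower signal means less secretion.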
TDP1 cell CPT: growth inhibition of DT40 Tdp1-/-;hTDP1 cells with camptothecin (screen for TDP1 inhibitors). AID 686979. 12% of 420,000 active. Potency, µM (titrated, usually from 46.2 µM), for the others: top-dose activity change, negative = growth inhibition, hits mostly inhibitors. chicken DT40 Tdp1-/-;hTDP1 cells + 20 nM CPT, ATP luminescence, 48 h; note: potency is the fitted concentration of half-maximal effect; nearly all actives have a fitted effect of over 55% in size
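Chicken DT40 Tdp1-/- cells stably complemented with human TDP1 were seeded at 400 cells/well in medium containing 20 nM camptothecin, exposed to pin-transferred compounds, and grown at 37 °C for at least 48 hr. Viability was read as ATP luminescence.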
TDP1 inh: TDP1 (human) enzyme inhibition. Q9NUW8. recombinant TDP1, AlphaScreen DNA substrate cleavage. Potency, µM (top dose mostly 130 µM), for the others: at the top dose activity change, negative = inhibition, hits mostly inhibitors. 0.28% of 350,000 active. AID 485290; note: potency is the fitted concentration of half-maximal effect; nearly all actives have a fitted effect of over 40% in size
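AlphaScreen read-out: signal falls as enzyme removes the 3' tyrosine-FITC from a 5'-biotinylated DNA oligo (15 nM, 5 min, RT). Enzyme was E. coli-made recombinant Tdp1 at 1 nM, exposed to compound for 15 min beforehand; beads 10 ug/ml, 10 min.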
Numbers without * were called inactive; ! = a repeat was not active; [ ] = remark or other dose. Compounds with a hit are over-represented: about 18% of the library has one in this group of screens. Unless noted, calls come from the whole dose curve; as a rule, active = well fitted curve in the direction sought with a large enough effect; inconclusive = small, poorly fitted or top-dose-only effect, or another doubt; inactive = no such curve, though single readings can be large; an effect the other way counts as inactive or inconclusive. % is set by controls: 0 for no effect and ±100 for the full control effect.

For CCN(c1ccccc1)S(=O)(=O)c1ccc(C(=O)N(CCCN(C)C)c2nc3cc4c(cc3s2)OCO4)cc1 the results were Six1-Eya2 inh inconclusive, CtBP-E1A inh -29.5, TDP1 cell noCPT inconclusive, IL1B secr inh -56.5*, TDP1 cell CPT 18.4µM* and TDP1 inh 12.0%.
CN(C(=O)COc1ccccc1C(=O)NCCOc1ccccc1)c1ccccc1 was read as Six1-Eya2 inh -0.2, CtBP-E1A inh 9.5, TDP1 cell noCPT 2.31µM*, IL1B secr inh -96.8*, TDP1 cell CPT 2.31µM* and TDP1 inh 5.3%.
`O=[N+]([O-])c1ccc(Cc2ccc([N+](=O)[O-])cc2)cc1` gave Six1-Eya2 inh -2.7, CtBP-E1A inh -3.3, TDP1 cell noCPT -15.1%, IL1B secr inh 39.1 and TDP1 cell CPT -17.4%.
O=C(/C=N\O)NCCCNCc1ccccc1 was read as Six1-Eya2 inh 7.4, CtBP-E1A inh 10.6, TDP1 cell noCPT -2.7%, IL1B secr inh 0.9, TDP1 cell CPT -6.6% and TDP1 inh -2.0%.
Screening CN(Cc1ccc(Cl)cc1)C(=O)c1cc(S(=O)(=O)N2CCOCC2)ccc1N1CCCC1 returned Six1-Eya2 inh -4.3, CtBP-E1A inh -2.4, TDP1 cell noCPT inconclusive, IL1B secr inh -8.6 and TDP1 cell CPT inconclusive.
For CCCCNC(=O)CSc1nnc(Cc2ccc(Cl)c(Cl)c2)c(=O)[nH]1 the results were Six1-Eya2 inh -0.9, CtBP-E1A inh -18.3, TDP1 cell noCPT 20.0%, IL1B secr inh -0.7, TDP1 cell CPT -9.0% and TDP1 inh -3.2%.
For CCc1ccc(C(=O)CCC2CCCCC2=O)cc1 (stereo not given) the results were Six1-Eya2 inh 16.4, CtBP-E1A inh 30.7, TDP1 cell noCPT 16.4µM*, IL1B secr inh -3.6, TDP1 cell CPT inconclusive and TDP1 inh -2.3%.
`Clc1ccc(-c2nc3ccc(Cl)cn3c2Cc2cccc(Cl)c2)cc1` gave Six1-Eya2 inh 4.3, CtBP-E1A inh -2.0, TDP1 cell noCPT inconclusive, IL1B secr inh 23.1 and TDP1 cell CPT inconclusive.
`COc1cc(CNc2ncnc3c2[nH]c2ccc(C)cc23)cc(OC)c1` gave Six1-Eya2 inh -14.1, TDP1 cell noCPT 20.6µM*, IL1B secr inh inconclusive, TDP1 cell CPT inconclusive and TDP1 inh 4.2%.
CCOc1ccc(NC(=O)Nc2cc(C(C)C)c(O)cc2C)cc1 was read as Six1-Eya2 inh -1.2, CtBP-E1A inh -9.4, TDP1 cell noCPT inconclusive, IL1B secr inh -2.9, TDP1 cell CPT inconclusive and TDP1 inh 6.8%.
For O=S(=O)(c1ccccc1)[C@@]1(c2ccccc2)C[C@@H]2ON=C(c3cccc(Br)c3)[C@@H]2C1 the results were Six1-Eya2 inh 1.1, CtBP-E1A inh 3.4, TDP1 cell noCPT 3.66µM*, IL1B secr inh 58.5, TDP1 cell CPT 4.61µM* and TDP1 inh -3.8%.
COC(=O)CCn1cnc2onc(-c3cc(F)cc(F)c3)c2c1=O was read as TDP1 cell noCPT -28.0%, TDP1 cell CPT 18.8% and TDP1 inh 1.3%.
For O=C(c1ccc(CS(=O)c2ccc(Br)cc2)o1)N1CCN(C2CCCCC2)CC1 (stereo not given) the results were Six1-Eya2 inh 7.5, CtBP-E1A inh 3.9, TDP1 cell noCPT -29.4%, IL1B secr inh inconclusive and TDP1 cell CPT inconclusive.
`CC(C)(C)c1ccc(C(=O)N2CCCC2c2cccs2)cc1` (stereo not given) gave Six1-Eya2 inh 8.0, CtBP-E1A inh -0.2, TDP1 cell noCPT inconclusive, IL1B secr inh -99.4*, TDP1 cell CPT -17.2% and TDP1 inh 4.7%[0.0935 µM].
COc1ccccc1CNC(=O)CSc1ccc(-c2cccs2)nn1 was read as Six1-Eya2 inh -5.7, CtBP-E1A inh 6.4, TDP1 cell noCPT -16.0%, IL1B secr inh -3.8, TDP1 cell CPT 1.8% and TDP1 inh 2.5%.
Cc1ccc(-n2nc3c(c2NC(=O)c2c(-c4ccccc4Cl)noc2C)CSC3)cc1 was read as Six1-Eya2 inh -4.0, CtBP-E1A inh 2.7, TDP1 cell noCPT inconclusive, IL1B secr inh 19.8, TDP1 cell CPT 25.9µM* and TDP1 inh 5.9%.
CCOC(=O)[C@H](CCc1ccccc1)N[C@H]1CCc2ccccc2N(CC(=O)O)C1=O was read as Six1-Eya2 inh -4.2, CtBP-E1A inh 2.0, TDP1 cell noCPT 21.1µM*!, IL1B secr inh 9.6, TDP1 cell CPT inconclusive and TDP1 inh 8.9%.
For CCOC(=O)c1sc(NC(=O)C2CC=CCC2C(=O)O)nc1C (stereo not given) the results were Six1-Eya2 inh -9.5, CtBP-E1A inh -0.2, TDP1 cell noCPT 3.5%, IL1B secr inh 7.6, TDP1 cell CPT 3.0% and TDP1 inh 22.4µM*.
For COc1ccc2[nH]cc(CCNc3ncncc3-c3ccc4c(c3)OCO4)c2c1 the results were TDP1 cell noCPT 18.4µM* and TDP1 cell CPT 6.51µM*.
Cc1ccc(C(=O)OCC(=O)Nc2c(Cl)cc(S(N)(=O)=O)cc2Cl)o1 was read as Six1-Eya2 inh 3.3, CtBP-E1A inh 2.5, TDP1 cell noCPT 15.9%, IL1B secr inh 7.5, TDP1 cell CPT 2.0% and TDP1 inh -11.4%.
`Cc1ccc(-n2nnnc2SCC(=O)Nc2ccc(N3CCN(C)CC3)cc2)c(C)c1` gave Six1-Eya2 inh -18.9, TDP1 cell noCPT 18.4µM*, IL1B secr inh 1.0, TDP1 cell CPT inconclusive and TDP1 inh 8.4%.
COc1cc(C=C(c2nc3ccccc3s2)c2nc3ccccc3s2)ccc1O was read as Six1-Eya2 inh -16.6, CtBP-E1A inh -17.1, TDP1 cell noCPT -27.6%, IL1B secr inh -89.6*, TDP1 cell CPT -17.9% and TDP1 inh 6.9%.
Screening CSc1nc(N)nc2c1ncn2CC(=O)N1CCN(Cc2c(C)cc(C)cc2C)CC1 returned Six1-Eya2 inh 2.2, CtBP-E1A inh 1.8, TDP1 cell noCPT 0.82µM*, IL1B secr inh 37.3, TDP1 cell CPT 1.84µM* and TDP1 inh 0.1%.
